Assay outcomes as filed in PubChem.
The list is not random: actives were taken first. Their share in the collection is about 21%.
TDP1 cell CPT – growth inhibition of DT40 Tdp1-/-;hTDP1 cells with camptothecin (screen for TDP1 inhibitors). chicken DT40 Tdp1-/-;hTDP1 cells + 20 nM CPT, ATP luminescence, 48 h. Potency, µM (doses to about 46.2 µM), inactives show top-dose activity change, negative = growth inhibition, most hits filed as inhibitors. 12% of 420,000 active. AID 686979; further: potency means the concentration at half of the fitted maximal effect; nearly all actives have a fitted effect of over 55% in size
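Chicken DT40 Tdp1-/- cells stably complemented with human TDP1 were seeded at 400 cells/well in medium containing 20 nM camptothecin, exposed to pin-transferred compounds, and grown at 37 °C for at least 48 hr. Viability was read as ATP luminescence.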
DT40 TDP1 no CPT – qHTS for Inhibitors of human tyrosyl-DNA phosphodiesterase 1 (TDP1): qHTS in cells in absence of CPT; DT40 Tdp1-/- hTDP1 cells, no CPT, ATP luminescence, 48 h; Potency, µM (top dose mostly 46.2 µM), for the others: top-dose activity change, negative = growth inhibition, actives largely listed as inhibitors; 15% of 420,000 active; AID 686978, 2013; further: potency means the concentration at half of the fitted maximal effect; nearly all actives have a fitted effect of over 55% in size
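Stably hTDP1-transfected Tdp1-null chicken DT40 cells were treated with library compounds minus camptothecin and grown for at least 48 hr at 37 °C, after which cellular ATP was quantified by luminescence.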
IL1B secr inh – inhibitors of inflammasome signaling (IL-1 beta secretion) | THP-1 LPS/ATP IL-1B secretion, AlphaLISA, 16 h; stronger effect = lower value | activity change, % at 57.5 µM | 4.7% of 360,000 active | AID 743279; in the data active means activity change below about -50%; inconclusive means mostly about -30% to -49%
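THP-1 cells pretreated 1 hr with compounds (up to 57.5 uM final), then stimulated with LPS (250 ng/mL final) plus ATP (1.25 mM final); secreted IL-1B measured by AlphaLISA after 16 hr, decreased signal indicating inhibition.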
ELG1 repair inh – blocks ELG1-dependent DNA repair in HEK293T cells; AID 504467; HEK293T ELG1-luciferase reporter, luminescence, 16 h; DNA damage induced by 5-fluorouridine; Potency, µM (series often up to 46.1 µM), inactives show top-dose activity change, negative = inhibition, most hits filed as inhibitors; 2.3% of 330,000 active; further: potency means the concentration at half of the fitted maximal effect; nearly all actives have a fitted effect of over 55% in size
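Cells (2,000 per well) received 5-fluorouridine plus test compound or DMSO and were incubated 16 hr at 37 °C, 5% CO2. Luciferase activity was read by luminescence 30 min after ONE-Glo addition; signal suppression marked inhibition of damage-induced ELG1 function.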
RORgamma inh – blocks mouse ROR gamma transcriptional activity. P51450. Drosophila S2 Gal4-RORgamma UAS-luciferase reporter, 20 h. 5.4% of 310,000 active. AID 2551. Potency, µM (highest dose often 53.6 µM), for inactives: at the highest dose activity change, negative = inhibition, most hits filed as inhibitors; further: potency means the concentration at half of the fitted maximal effect; nearly all actives have a fitted effect of over 60% in size
Target sequence (P51450 whole entry, looked up, the tested form may be a part): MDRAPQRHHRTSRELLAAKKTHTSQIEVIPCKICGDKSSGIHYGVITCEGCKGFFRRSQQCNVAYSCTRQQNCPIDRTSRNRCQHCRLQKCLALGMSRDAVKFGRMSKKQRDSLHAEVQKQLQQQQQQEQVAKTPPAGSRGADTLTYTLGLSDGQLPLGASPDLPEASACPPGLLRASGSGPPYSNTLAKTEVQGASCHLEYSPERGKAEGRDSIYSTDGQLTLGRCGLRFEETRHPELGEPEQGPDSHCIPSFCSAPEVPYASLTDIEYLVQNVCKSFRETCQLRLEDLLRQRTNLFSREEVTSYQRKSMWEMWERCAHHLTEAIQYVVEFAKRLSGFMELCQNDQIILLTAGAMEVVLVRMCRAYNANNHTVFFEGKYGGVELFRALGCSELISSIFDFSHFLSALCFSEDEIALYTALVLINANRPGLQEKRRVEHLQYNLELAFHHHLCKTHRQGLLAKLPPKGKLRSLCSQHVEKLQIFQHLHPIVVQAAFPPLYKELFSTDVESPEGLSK
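In this cell-based reporter format, copper sulfate (700 uM final) drives Gal4–ROR gamma fusion expression from a metallothionein promoter in Drosophila Schneider cells; compounds preincubated 1 hr, reporter read after 20 hr at ambient temperature.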
VP16 counter – inhibits Gal4-VP16 luciferase reporter, ROR gamma counter-screen. Drosophila S2 Gal4-VP16 UAS-luciferase, luminescence, 20 h. Potency, µM (top dose mostly 53.6 µM), inactives show at the top dose activity, negative = inhibition, hits mostly inhibitors. AID 2546. 3.5% of 310,000 active;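 further: Gal4-VP16 expression switched on by copper sulfate through the metallothionein promoter; potency means the concentration at half of the fitted maximal effect; nearly all actives have a fitted effect of over 50% in size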
* marks the source's active call; other numbers are inactive results. Unless noted, the call rests on the fitted dose curve; in most records, active means well fitted curve in the direction sought with a large enough effect; inconclusive means small, poorly fitted or top-dose-only effect, or another doubt; inactive means no such curve, though single readings can be large; an effect the other way counts as inactive or inconclusive. On the % scale 0 is the no-effect control and ±100 the full control effect.

How did COc1ccc2[nH]c(C)c(CCNC(=S)Nc3cccc(C)c3C)c2c1 do in these assays?
TDP1 cell CPT: inconclusive; DT40 TDP1 no CPT: 20.6µM*; IL1B secr inh: 7.9; ELG1 repair inh: inconclusive; RORgamma inh: 7.08µM*; VP16 counter: inconclusive

Results for C=CC(C)(C)c1c(O)c(CC=C(C)C)c(O)c2c(=O)c3ccc(O)c(O)c3oc12 ?
TDP1 cell CPT: 16.4µM*; DT40 TDP1 no CPT: 18.4µM*; IL1B secr inh: 83.0

How did O=C(Oc1ccccc1)N1CCC2(CCCN(c3ccncc3)C2)CC1 do in these assays?
TDP1 cell CPT: 20.6µM*; DT40 TDP1 no CPT: 14.6µM*; RORgamma inh: 12.6%; VP16 counter: -4.4%

How did C#CCOCCOCCOCCNc1nc(N2CCN(C(=O)CCCCCCCCCCNC(=O)[C@@H](CCSC)n3cc(CCO)nn3)CC2)nc(N2CCN(C(=O)CCCCCCCCCCNC(=O)[C@H](CCCN=C(N)N)n3cc(C[C@@H](C)CC)nn3)CC2)n1 do in these assays?
TDP1 cell CPT: 25.9µM*; DT40 TDP1 no CPT: inconclusive; IL1B secr inh: -99.7*; ELG1 repair inh: inconclusive

What do the screens show for `Cc1ccc(S(=O)(=O)N2CCN(CCOc3cccc(C)c3)CC2)cc1`?
TDP1 cell CPT: -18.0%; DT40 TDP1 no CPT: 7.31µM*; IL1B secr inh: -20.6; ELG1 repair inh: -13.7%

What do the screens show for `Cc1ccc2oc3c(c(=O)c2c1)C(c1ccc(F)cc1)N(CCCN1CCOCC1)C3=O` (stereo not given)?
ELG1 repair inh: 0.1%; RORgamma inh: 4.7%; VP16 counter: 2.4%

Results for C[C@H]1CN([C@@H](C)CO)S(=O)(=O)c2ccc(C#CC3CC3)cc2O[C@@H]1CN(C)S(C)(=O)=O ?
TDP1 cell CPT: -26.5%; DT40 TDP1 no CPT: inconclusive; IL1B secr inh: -3.6

Results for COc1ccc(Cl)cc1NC(=O)CN(C)C(=O)CN1C(=O)NC(C)(c2ccc3ccccc3c2)C1=O (stereo not given) ?
TDP1 cell CPT: inconclusive; DT40 TDP1 no CPT: 14.6µM*; IL1B secr inh: -52.9*

Results for CC(=O)c1ccc(Nc2nc(C(N)Cc3ccc(N)cc3)cs2)cc1 (stereo not given) ?
TDP1 cell CPT: inconclusive; DT40 TDP1 no CPT: inconclusive; IL1B secr inh: -12.2

Results for CCS(=O)(=O)N1CCN(c2ccc(C(=O)NC3C4CC5CC(C4)CC3C5)cc2[N+](=O)[O-])CC1 (stereo not given) ?
TDP1 cell CPT: 8.2µM*; DT40 TDP1 no CPT: 8.2µM*; IL1B secr inh: 3.6; ELG1 repair inh: 11.6µM*; RORgamma inh: inconclusive; VP16 counter: -19.2%

Results for O=C(c1cccc(S(=O)(=O)N2CCN(c3ccccc3)CC2)c1)N1CCCCCCC1 ?
TDP1 cell CPT: inconclusive; DT40 TDP1 no CPT: 13µM*; IL1B secr inh: -14.0; ELG1 repair inh: -25.3%

How did NC(N)=Nc1nc(-c2ccccc2)c2ccccc2n1 do in these assays?
TDP1 cell CPT: 25.9µM*; DT40 TDP1 no CPT: 14.6µM*; ELG1 repair inh: -9.0%; RORgamma inh: inconclusive; VP16 counter: inconclusive

How did COc1cccc(-c2cnc(C(O)c3cc(F)cc(Cl)c3)[nH]2)c1 (stereo not given) do in these assays?
TDP1 cell CPT: inconclusive; DT40 TDP1 no CPT: inconclusive; IL1B secr inh: -4.8

Results for CN(C)C1C(=O)C(C(N)=O)C(=O)C2(O)C(=O)C3C(=O)c4c(O)ccc(Cl)c4C(O)C3CC12 (stereo not given) ?
RORgamma inh: -11.3%; VP16 counter: -8.0%

What do the screens show for `CCOC(=O)c1cccc(NC(=O)CCc2nc3cccnc3n2-c2ccccc2)c1`?
TDP1 cell CPT: -26.7%; DT40 TDP1 no CPT: -28.2%

How did CN(C)c1ccc(CNC(=O)c2ccc(NC(=O)c3nsc4ccccc34)cc2)cc1 do in these assays?
TDP1 cell CPT: -29.2%; DT40 TDP1 no CPT: inconclusive

How did c1ccc(-n2c(SCC3CCCCO3)nnc2-c2cccs2)cc1 (stereo not given) do in these assays?
TDP1 cell CPT: 18.4µM*; DT40 TDP1 no CPT: inconclusive; IL1B secr inh: -11.0; ELG1 repair inh: 1.4%; RORgamma inh: -3.6%; VP16 counter: -11.6%

How did Cc1ccc(-c2nn(CC(=O)NC3CCCCC3)c3c2cnc2ccccc23)cc1 do in these assays?
TDP1 cell CPT: inconclusive; DT40 TDP1 no CPT: 0.0%

Results for Cc1cc(C)cc(Nc2nc3ccccc3nc2-n2nc(C)cc2C)c1 ?
TDP1 cell CPT: 10.5%; DT40 TDP1 no CPT: 2.7%

What do the screens show for `Cc1ccc(N(C)S(=O)(=O)c2cccc(C(=O)NCC(c3ccco3)N3CCCC3)c2)cc1` (stereo not given)?
TDP1 cell CPT: inconclusive; DT40 TDP1 no CPT: inconclusive; IL1B secr inh: inconclusive; ELG1 repair inh: -27.8%

Results for COc1ccc(NC(=O)N(C)C[C@@H]2Oc3cc(Br)ccc3S(=O)(=O)N([C@H](C)CO)C[C@H]2C)cc1 ?
TDP1 cell CPT: -8.2%; DT40 TDP1 no CPT: -20.3%; IL1B secr inh: 2.6

What do the screens show for `CC(=O)Nc1cc(-c2cccc(F)c2)cn2c(-c3ccc(F)cc3)cnc12`?
TDP1 cell CPT: inconclusive; DT40 TDP1 no CPT: 23.1µM*; IL1B secr inh: 6.5

How did COc1cccc(CN=c2c([N+](=O)[O-])nn(-c3ccccc3C)n2O)c1 do in these assays?
TDP1 cell CPT: 23.1µM*; DT40 TDP1 no CPT: inconclusive; IL1B secr inh: 8.8; ELG1 repair inh: inconclusive; RORgamma inh: inconclusive; VP16 counter: -3.2%

Results for Cc1ccccc1NC(=O)Nc1ccccc1C(=O)NCc1ccccc1 ?
TDP1 cell CPT: -18.8%; DT40 TDP1 no CPT: inconclusive; IL1B secr inh: -13.3; ELG1 repair inh: -8.7%; RORgamma inh: 9.2%; VP16 counter: -14.0%

What do the screens show for `CN(C)S(=O)(=O)c1ccc(NC(=S)NC(=O)c2cccs2)cc1`?
TDP1 cell CPT: inconclusive; DT40 TDP1 no CPT: inconclusive; IL1B secr inh: -1.5; ELG1 repair inh: 6.6%; RORgamma inh: 8.91µM*; VP16 counter: -82.4%

What do the screens show for `Cc1cc2c(cc1C)-c1c(ssc1=Nc1ccc(S(N)(=O)=O)cc1)C(C)(C)N2`?
TDP1 cell CPT: inconclusive; DT40 TDP1 no CPT: 16.4µM*; IL1B secr inh: 15.4; ELG1 repair inh: -3.6%; RORgamma inh: -30.6%; VP16 counter: -24.1%

Results for CSc1ccc(C(O)c2ncc(-c3ccc(F)cc3)[nH]2)cc1 (stereo not given) ?
TDP1 cell CPT: 29.1µM*; DT40 TDP1 no CPT: 14.6µM*; IL1B secr inh: 10.1
